Screens from PubChem BioAssay.
L3MBTL1 block: L3MBTL1 (human) inhibition. Q9Y468. AlphaScreen L3MBTL1–H3K9me1 peptide binding. Potency, µM (series often up to 57.1 µM), without a hit: at the highest dose activity, negative = inhibition, usual class: inhibitors. hit rate 0.66% among 230,000. AID 485360; also: % is scaled to controls: 0 for no effect and ±100 for the full control effect; nearly all actives have a fitted effect of over 60% in size
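AlphaScreen assay: L3MBTL1 (50 nM final) was preincubated 30 min at room temperature with biotinylated H3(1-15)K9me1 peptide (75 nM final), then 30 min with library compounds; streptavidin donor and nickel chelate acceptor beads (10 ug/mL final) added, 30 min dark.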
POLI inh: inhibitors of human DNA polymerase iota; Q9UNA4; Pol iota fluorescent replication assay, 10 min; Potency, µM (doses to about 115 µM), for the others: at the top dose activity, negative = inhibition, usual class: inhibitors; hit rate 1% among 390,000
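Pol iota at 10 nM preincubated 15 min with compounds at room temperature; reaction started with fluorescent substrate, 50 nM final. Fluorescence read kinetically at 0 and 10 min; buffer-only wells as negative control.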
Pol beta inh: DNA polymerase beta (human) inhibition; Pol beta primer extension/strand displacement, fluorescence kinetic; Potency, µM (titrated, usually from 114 µM), for the others: at the highest dose activity change, negative = inhibition, most hits filed as inhibitors; hit rate 1.3% among 340,000; AID 485314; also: % is scaled to controls: 0 for no effect and ±100 for the full control effect
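Homogeneous kinetic assay of primer extension and strand displacement by 10 nM Pol beta, preincubated 15 min at room temperature with compound before 50 nM substrate (final) was added. Read at 0 and 10 min; four-parameter Hill fit.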
Pol eta inh: blocks human DNA polymerase eta activity. Q9Y253. recombinant Pol eta, fluorescent DNA replication assay. Potency, µM (titrated, usually from 114 µM), inactives show at the top dose activity change, negative = inhibition, usual class: inhibitors. hit rate 1.2% among 390,000; also: % is scaled to controls: 0 for no effect and ±100 for the full control effect
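Pol eta (10 nM) was preincubated with compounds for 15 min at room temperature, after which fluorescent replication substrate (50 nM final) was added to start the reaction. Fluorescence was read kinetically at 0 and 10 min.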
Pol kappa inh: blocks human DNA polymerase kappa activity; purified Pol kappa, fluorescent DNA synthesis assay, 10 min; Potency, µM (titrated, usually from 107 µM), inactives show at the top dose activity, negative = inhibition, most hits filed as inhibitors; hit rate 0.53% among 400,000; also: % is scaled to controls: 0 for no effect and ±100 for the full control effect
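Activity was followed as the change in fluorescence between reads at 0 and 10 min after starting the reaction with 50 nM substrate. Beforehand, 10 nM polymerase had been preincubated with compound for 15 min at room temperature.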
APE1 inh-1: blocks human APE1 abasic DNA cleavage; recombinant APE1, TAMRA/BHQ-2 abasic DNA cleavage fluorescence; P27695; Potency, µM (top dose mostly 65.8 µM), without a hit: top-dose activity change, negative = inhibition, actives largely listed as inhibitors; hit rate 0.35% among 350,000;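 also: plate controls were vehicle for no effect and reference inhibitor for full effect; nearly all actives have a fitted effect of over 55% in size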
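0.75 nM APE1 + cpd, 15 min RT; start w/ 50 nM TAMRA/BHQ-2 THF-abasic dsDNA; kinetic fluor 525/598 nm ×3 reads @60 s; Δ(read3−read1); normalized to DMSO and NSC13755 control wells.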
APE1 inh-2: APE1 (human) endonuclease inhibition, confirmation; shares compounds with APE1 inh-1; Potency, µM (doses to about 57.1 µM), without a hit: at the top dose activity change, negative = inhibition, actives largely listed as inhibitors; hit rate 44% among 750; purified APE1, fluorogenic abasic-site DNA cleavage; also: % is scaled to controls: 0 for no effect and ±100 for the full control effect; nearly all actives have a fitted effect of over 30% in size
* marks the source's active call; other numbers are inactive results; ? = inconclusive; / = no result shown; ! = not confirmed by another sample; [ ] = remark or other dose. An excerpt weighted towards active compounds, which were near 2.5% of everything screened. Calls follow the shape of the dose curve; as a rule, active = well fitted curve in the direction sought with a large enough effect; inconclusive = small, poorly fitted or top-dose-only effect, or another doubt; inactive = no such curve, though single readings can be large; an effect the other way counts as inactive or inconclusive. Potency is read from the fitted curve at half-maximal effect.

SMILES	L3MBTL1 block	POLI inh	Pol beta inh	Pol eta inh	Pol kappa inh	APE1 inh-1	others
[CH3][Hg][Cl]	/	/	/	/	/	14.1%
Cc1c(C(=O)Nc2ccc(Br)cc2F)oc2ccc(S(=O)(=O)N3CCCCC3)cc12	/	-4.7%	-0.2%	3.9%	-10.5%[60.1 µM]	/
Cc1cccc(N2C(=O)NC(=O)/C(=C\C=C\c3ccco3)C2=O)c1	?	12.6µM*	?	?	-94.0%	?
CN1CCc2cc(O)cc3c2C1Cc1ccc(O)c(O)c1-3 (configuration not stated)	/	15.8µM*	-2.2%[57.1 µM]	-12.7%[57.1 µM]	4.3%[19.4 µM]	-8.2%
CC(C)CCC(=O)OC1CCC2C3CCC4=CC(=O)CC[C@]4(C)C3CC[C@]12C (some centres not stated)	/	/	/	/	1.7%[19.4 µM]	/
[Cl][In]([Cl])[Cl]	/	17.8µM*	/	/	2.8%[60.1 µM]	-0.4%
CCC12CCN(CCc3ccc(F)cc3)CC1Oc1c(O)cccc12 (configuration not stated)	/	/	/	/	/	51.2%
Cc1ccc(F)cc1NC(=O)c1ccc(Cn2nc(N3CCN(c4ccccc4)CC3)ccc2=O)o1	/	?	?	79.4µM*	-11.0%	/
CCCNC1=C(C)C(=O)C2=C(C1=O)C(COC(N)=O)[C@]1(OC)C3NC3CN21 (some centres not stated)	/	7.94µM*	18.4%	?	44.7µM*	-3.9%
Nc1nnc(Sc2ncccc2[N+](=O)[O-])s1	/	173.0%	-29.8%	2.2%	-10.2%	-4.0%
CN1C(=O)NC(=O)/C(=C\C=C\c2ccccc2[N+](=O)[O-])C1=O	-0.6%	14.1µM*	-0.9%	?	-10.9%	4.6%
CCCCCn1c(NC(=O)c2ccco2)c(C(=O)OCC)c2nc3ccccc3nc21	9.1%	1.41µM*	-8.4%	22.4µM*	-18.4%	-1.1%
C[C@H]1COC2=C1C(=O)C(=O)c1c2ccc2c1CCCC2(C)C	?	22.4µM*	22.4µM*	35.5µM*	?	-3.3%
Cc1ccc(/C=C2\C(=O)NC(=O)N(Cc3ccccc3Cl)C2=O)o1	-25.1%	25.1µM*	?	79.4µM*	?	-1.8%
C[C@]12CC[C@H]3[C@@H](CCC4=CC(=O)CC[C@@H]43)[C@@H]1CC[C@@H]2OC(=O)CCc1ccccc1	/	/	/	/	/	-4.1%
C=CCN1C(=O)/C(=C/c2cc(C)n(-c3cccnc3)c2C)C(=O)NC1=S	-19.7%	-13.0%	-25.7%	1.6%	-19.4%	3.5%
N#CC1=C(N)Oc2n[nH]c(-c3cccs3)c2C1c1ccco1 (configuration not stated)	-16.4%	12.6µM*	-1.9%	?	-15.9%	-0.5%
COc1ccc(CN2C(=O)NC(=O)/C(=C/c3ccc([N+](=O)[O-])o3)C2=O)cc1	/	/	6.31µM*	/	/	?
NC(Cc1ccc(N(CCCl)CCCl)cc1)C(=O)O (configuration not stated)	/	-13.5%[58.9 µM]	-10.1%[57.1 µM]	-1.7%[57.1 µM]	0.4%[60.1 µM]	-3.2%
ClC(Br)Br	/	/	/	/	/	0.5%
Cc1ccc(C=C2C(Cl)=C(Cl)C(Cl)=C2Cl)cc1	3.16µM*	2.82µM*	3.98µM*	11.2µM*	15.8µM*	15.8µM*
O=C1NC(=O)N(CCc2ccc(F)cc2)C(=O)/C1=C\C=C\c1ccccc1	/	3.16µM*	-1.4%	-11.5%	-11.5%	4.7%
CCCCC/C=C\C/C=C\C/C=C\C/C=C\CCCC(=O)NCC(=O)O	/	2.24µM*	1.41µM*	0.501µM*	7.52µM*!	?
CCCCCCCCc1ccc(O)cc1	6.9%	-9.3%	/	-18.1%	-30.3%	15.5%
Nc1ccc([N+](=O)[O-])cc1N	/	/	/	/	/	2.2%
O=C(CCl)c1ccccc1	/	/	/	/	/	-2.7%
CC(=O)Nc1ccc(OC(=O)N2CCN(/[N+]([O-])=N/Oc3ccc([N+](=O)[O-])cc3[N+](=O)[O-])CC2)cc1	/	?	/	/	5.4%	/
COC(=O)c1cncn1C(C)c1ccccc1 (configuration not stated)	-4.7%[11.4 µM]	?	-18.8%	-5.2%	-1.0%	3.9%
CC1=C(C(=O)O)N2C(=O)[C@@H](NC(=O)CCCC(=O)O)[C@H]2SC1	14.1%	16.2%	35.4%	-4.0%	15.9%	-0.7%
CN1CCN2c3ccc(N)cc3CC3(C(=O)NC(=O)NC3=O)C2C1 (configuration not stated)	/	?	44.7%	-13.9%	-8.9%	?	APE1 inh-2=?
